# High-throughput results as filed in PubChem.
# TRHR PAM: qHTS for Small Molecule Agonists and Allosteric Enhancers of Human TRH Receptor: Primary Screen for Enhancers; Thyrotropin-releasing hormone receptor (Homo sapiens), P34981; TRHR cells, fluo-8 calcium fluorescence, EC20 TRH enhancement; enhancement, % at 2 µM; 360,000 tested, 0.66% active; AID 493056, 2011; in the data active = enhancement above about 30%; note: 0% is about no effect
#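 Enhancer read-out: after compound pinning and an initial kinetic agonist-mode read, an EC20 of TRH (10 nM final) was injected and fluo-8 calcium signal (Ex 480/Em 530) followed at 1 s/cycle for 100 cycles in TRHR-expressing cells.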
# D1 agonist: Allosteric Agonists of the Human D1 Dopamine Receptor: qHTS; HEK293 T-REx D1 cells, calcium flux, agonist mode; 360,000 tested, 1% active; AID 504660, 2011; activation, % at 2 µM; D(1A) dopamine receptor (Homo sapiens), P21728; note: 0% is about no effect
# Target sequence (P21728 whole entry, looked up): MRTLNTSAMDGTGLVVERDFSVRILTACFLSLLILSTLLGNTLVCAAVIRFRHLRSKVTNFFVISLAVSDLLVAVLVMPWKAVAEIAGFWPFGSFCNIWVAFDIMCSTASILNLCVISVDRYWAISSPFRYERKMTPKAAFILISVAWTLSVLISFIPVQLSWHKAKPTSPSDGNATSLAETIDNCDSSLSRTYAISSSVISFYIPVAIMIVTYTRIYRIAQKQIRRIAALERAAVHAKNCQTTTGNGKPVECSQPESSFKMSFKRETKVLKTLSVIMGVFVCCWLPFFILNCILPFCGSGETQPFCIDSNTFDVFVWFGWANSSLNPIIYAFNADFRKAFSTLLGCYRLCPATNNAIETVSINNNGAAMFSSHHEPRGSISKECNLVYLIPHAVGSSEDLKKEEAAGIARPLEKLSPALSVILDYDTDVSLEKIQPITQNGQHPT
#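 Tetracycline-induced HEK293 TREx D1 cells, force-coupled to calcium signalling, were dye-loaded with a no-wash calcium kit. Compound was pin-added after a 10 s baseline. Fluorescence was read kinetically at 1 cycle/s for 180 s, with calcium rises flagged as agonism.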
# D1 PAM: Potentiators of Human D1 Dopamine Receptor: qHTS; D(1A) dopamine receptor (Homo sapiens), P21728; HEK293 TREx D1 cells, calcium flux, dopamine EC20 potentiation; potentiation, % at 10 µM; 360,000 tested, 0.036% active; AID 504651, 2011; in the data active = potentiation above about 30%; note: 0% is about no effect
# TRHR agonist: qHTS for Small Molecule Agonists and Allosteric Enhancers of Human TRH Receptor: Primary Screen for Agonists. TRHR cells, calcium flux fluo-8, FDSS agonist mode. Thyrotropin-releasing hormone receptor (Homo sapiens), P34981. 360,000 tested, 0.18% active. AID 493084, 2011. activation, % at 2 µM; note: 0% is about no effect
#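 TRHR-expressing cells loaded with fluo-8 calcium dye; 23 nL library compound pin-transferred, kinetic FDSS fluorescence (Ex 480/Em 530) recorded about 180 s for agonist-induced calcium release, before a 10 nM TRH EC20 addition for potentiator mode.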
# D1 antagonist: Antagonist of Human D 1 Dopamine Receptor: qHTS | 360,000 tested, 3.2% active | D(1A) dopamine receptor (Homo sapiens), P21728 | activity change, negative = inhibition, % at 10 µM | HEK293 TREx D1 cells, calcium flux, dopamine EC80; hits give low values; in the data active = activity change below about -30%; note: % is set by controls: 0 for no effect and ±100 for the full control effect
#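 Cells carrying a force-coupled, tetracycline-inducible human D1 receptor report calcium flux. Each well gets a 10 s baseline, compound with 180 s monitoring, then an EC80 dopamine stimulus with a second 180 s kinetic read.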
# Numbers without * were called inactive; x = no result given. Compounds with a hit are over-represented: about 4.7% of the library has one in this group of screens. Cut-off read from the data, not from the text of the source, unless noted: active = activation above about 30%; inactive = the rest.
SMILES,TRHR PAM,D1 agonist,D1 PAM,TRHR agonist,D1 antagonist
COc1ccc(S(N)(=O)=O)cc1C(=O)OCCCOC(=O)c1cc(S(N)(=O)=O)ccc1OC,5,3,7,0,2
O=C(c1cccc(S(=O)(=O)N2CCOCC2)c1)N(Cc1ccco1)Cc1cccs1,1,8,-3,0,-56*
CC(=Nc1cccc(C)c1)c1sc2ccccc2c1O,7,23,-1,15,3
CCc1ccccc1Nc1cc(C(=O)NC2CCC(C)CC2)c2ccccc2n1 (stereo unspecified),1,1,0,0,-6
Cn1nc(C(F)(F)F)c2cc(C(=O)Nc3ccc(F)cc3)sc21,-7,4,-5,0,2
Cc1c(C(=O)Nc2ccccc2Br)oc2ccc(S(=O)(=O)N3CCCCCC3)cc12,3,-4,1,0,4
CCN1C(Nc2ccccc2)=NC[C@@H]1CC(C)C,-8,3,1,17,4
COC(=O)c1ccc(NC(=O)CSc2ccccn2)cc1,5,4,-6,-1,7
O=C(NC(=S)Nc1nc(-c2ccccc2)cs1)c1cccnc1,6,13,10,2,0
COc1ccc([C@H]2CC(=O)C=C(c3ccc(Cl)c(F)c3)C2)cc1,0,4,0,1,0
O=C(COc1ccc([N+](=O)[O-])cc1)Nc1ccncc1,-2,10,-3,-2,-7
Nc1ccc(Oc2ccc3nc(-c4ccccc4)c(-c4ccccc4)nc3c2)cc1,15,1,3,0,2
COCCCn1cc(C(=O)c2cc(Br)ccc2O)cc(C#N)c1=O,0,6,-4,0,-8
CCc1nn2c(=O)cc(COC(=O)c3ccccc3NC(=O)COc3ccc(F)cc3)nc2s1,1,0,0,0,-3
Cc1cc(C)cc(OCC(=O)Nc2ccncc2)c1,-1,9,7,-1,1
CC(C)C[C@H](N)c1cn([C@@H](CCCCN)C(=O)N2CCNCC2)nn1,31*,0,2,0,0
CNc1cccccc1=S,6,0,1,-1,-56*
Nc1ccc(N2C(=O)c3ccccc3C2=O)c(Cl)c1,15,-1,-3,-1,-46*
Cc1ccc(C(=O)NCC(=O)OCc2cc(=O)n3nc(C4CCCCC4)sc3n2)cc1,-3,0,-4,-1,-45*
CCOC(=O)c1c(C)sc(-c2c(-c3cccc(Cl)c3)[nH]c3c2c(=O)n(C)c(=O)n3C)c1O,15,315*,15,169*,-12
CC(=O)N1c2ccc(S(=O)(=O)NCCC(=O)NC3CCCC(C)C3C)cc2CC1C (stereo unspecified),12,14,-6,0,-39*
Cc1cc(C)cc(N2CCCn3c2nc2c3c(=O)n(CC(=O)OCc3ccccc3)c(=O)n2C)c1,2,4,-11,-1,-29
COc1c(C)cc(NS(=O)(=O)c2ccc3c(c2)OCCO3)cc1C,-3,3,-5,-1,6
O=C(NCC1CCCN1S(=O)(=O)c1cccs1)c1cccc(Cl)c1 (stereo unspecified),3,4,-4,0,-32*
CCc1ccc(CNc2ccc(N3CCN(C(C)=O)CC3)cc2)cc1,5,34*,0,1,-14
SMILES,TRHR PAM,D1 agonist,D1 PAM,TRHR agonist,D1 antagonist
COc1ccc(C)cc1S(=O)(=O)Nc1cccc(-c2ccc(N3CCCC3)nn2)c1,1,0,-1,0,8
COc1ccccc1N=c1scc(-c2ccc(S(=O)(=O)N3CCCC3)cc2)n1C,-3,21,-1,0,-34*
O=C(NCc1ccccn1)C1CCC(CNS(=O)(=O)c2cccc3nsnc23)CC1 (stereo unspecified),-6,7,-2,1,22
O=C(NCc1ccccc1Cl)c1ccc(CS(=O)(=O)c2ccc(Br)cc2)o1,40*,46*,-3,0,3
CCCOc1ccc(NC(=O)CC2C(=O)N(c3ccc(OC)cc3)C(=O)N2CCc2ccncc2)cc1 (stereo unspecified),2,1,-2,0,-42*
c1ccc(CNCc2nnc(-c3cc4ccccc4[nH]3)s2)cc1,4,0,-6,1,10
CC1CCN(CC(=O)N(C)c2c(N)n(Cc3ccccc3)c(=O)[nH]c2=O)CC1,8,-1,-5,0,-5
COc1cc(C(=O)NNC(=O)C2CCC2)cc(OC)c1OC,4,3,-5,0,-48*
COc1ccc(/C=C2\SC(N)=NC2=O)cc1,4,6,-1,0,6
COc1ccc(C(=O)NCCC(=O)NCc2cc(=O)n(C)c(=O)n2C)cc1,3,1,-4,1,-51*
Cc1ccccc1NC(=O)Nc1cccs1,0,12,-4,1,-36*
CC(=O)Oc1ccc(N2C(=O)c3cccc4c([N+](=O)[O-])ccc(c34)C2=O)cc1,20,2,-8,1,-41*
C=CCNC(=O)c1onc(CSc2ccc(F)cc2)c1C(=O)NCC=C,-1,1,-2,0,-15
Cc1noc(C)c1COc1ccccc1C(=O)N(C)Cc1ccc(F)cc1,-7,2,-4,1,-11
Cc1c(Cl)cccc1-n1c(SCC(=O)NCc2ccccc2)nc2n[nH]c(C)c2c1=N,42*,1,2,-1,3
CN(CC(=O)Nc1cccc(Cl)c1)S(=O)(=O)c1ccc2[nH]c3c(c2c1)CCCC3,0,-1,-3,0,-35*
C=CCn1c(N2CCN(c3ccc(OC)cc3)CC2)nc2c1c(=O)n(C)c(=O)n2C,2,15,-6,0,-38*
